Laboratory results as given in article PMC4336329 (PLoS ONE, 2015).
Hit rate of the full screen: of about 310,000 compounds, about 14,000 (4.5%) showed an effect of 50% or more. The effect is printed as a negative number. For the sample, strong results were picked, then their nearest neighbours and some compounds at random.

The compounds below were run against human ether-à-go-go-related gene (hERG) potassium channel (human, UniProt Q12809) (assay: primary screen, population patch clamp on CHO cells stably expressing hERG; higher = less effect of the substance).
Sequence of human ether-à-go-go-related gene (hERG) potassium channel (Q12809 whole entry, looked up): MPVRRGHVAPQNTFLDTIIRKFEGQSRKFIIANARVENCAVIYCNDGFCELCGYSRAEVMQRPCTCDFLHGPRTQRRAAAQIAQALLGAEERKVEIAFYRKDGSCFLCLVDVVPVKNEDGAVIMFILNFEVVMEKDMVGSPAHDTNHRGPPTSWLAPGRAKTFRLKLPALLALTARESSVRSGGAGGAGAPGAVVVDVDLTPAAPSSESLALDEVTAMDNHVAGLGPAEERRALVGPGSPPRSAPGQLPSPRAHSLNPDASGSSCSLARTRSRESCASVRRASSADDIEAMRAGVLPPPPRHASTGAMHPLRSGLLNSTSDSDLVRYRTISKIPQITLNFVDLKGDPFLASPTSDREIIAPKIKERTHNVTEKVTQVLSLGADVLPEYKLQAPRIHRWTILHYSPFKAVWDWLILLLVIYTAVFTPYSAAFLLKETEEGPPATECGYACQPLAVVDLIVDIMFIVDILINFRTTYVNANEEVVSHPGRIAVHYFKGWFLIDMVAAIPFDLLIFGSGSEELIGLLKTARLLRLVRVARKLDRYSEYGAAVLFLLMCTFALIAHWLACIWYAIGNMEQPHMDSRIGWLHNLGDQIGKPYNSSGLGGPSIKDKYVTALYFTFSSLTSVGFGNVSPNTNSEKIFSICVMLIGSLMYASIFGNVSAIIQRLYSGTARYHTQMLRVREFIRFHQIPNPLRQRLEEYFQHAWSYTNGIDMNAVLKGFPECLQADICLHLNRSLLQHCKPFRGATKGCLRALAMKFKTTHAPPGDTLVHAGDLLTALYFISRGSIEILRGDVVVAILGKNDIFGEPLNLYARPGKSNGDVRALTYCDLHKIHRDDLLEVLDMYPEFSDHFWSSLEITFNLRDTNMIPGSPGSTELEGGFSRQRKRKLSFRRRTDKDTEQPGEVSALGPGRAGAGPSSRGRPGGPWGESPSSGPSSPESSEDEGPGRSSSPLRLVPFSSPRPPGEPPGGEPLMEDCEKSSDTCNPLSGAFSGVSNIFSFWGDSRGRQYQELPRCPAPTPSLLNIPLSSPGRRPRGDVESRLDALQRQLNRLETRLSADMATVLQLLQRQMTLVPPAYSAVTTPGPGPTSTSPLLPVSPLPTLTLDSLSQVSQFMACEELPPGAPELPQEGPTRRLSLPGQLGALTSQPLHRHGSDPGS
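Note: peak tail current of the secondary pulse compared with the same well before compound.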

Row | SMILES | hERG current change (%, negative = inhibition) at 10uM
1 | O=C(CC12CC3CC(CC(C3)C1)C2)NC1CC1 | 23.2%
2 | CS(=O)(=O)Oc1ccc(/C=C2\C(=N)N3N=C(CC(=O)N4CCOCC4)SC3=NC2=O)cc1Cl | -2.27%
3 | CCc1nnc(NC(=O)c2sc3nc4c(cc3c2N)CCCCCC4)s1 | 4.75%
4 | CC(=O)Nc1ccc(S(=O)(=O)NCc2nnnn2-c2ccc(F)cc2)cc1 | 3.41%
5 | COc1ccc(C(=S)N2CCN(C)CC2)cc1 | -22.8%
6 | CC(C)(CNC(=O)c1ccc(-c2cccc(C(F)(F)F)c2)o1)N1CCOCC1 | -76.3%
7 | CCOc1ccc2c(c1)ncn2Cc1ccccc1 | 8.33%
8 | CCn1c(N2CCN(S(=O)(=O)c3ccc(F)cc3)CC2)nc2ccccc21 | -36.2%
9 | COCCCN(Cc1cccs1)S(=O)(=O)c1c[nH]c(C(=O)OC)c1 | -8.01%
10 | COc1ccc(N2CC(C(=O)Nc3c(C(N)=O)oc4ccccc34)CC2=O)cc1 (stereo not shown) | -15%
11 | C/C(=N/NC(=O)CNC(=O)Cc1ccccc1)c1ccc(Cl)cc1 | 5.97%
12 | O=C(Nc1ccc(Oc2ccccc2)nc1)C1CCN(Cc2ccccc2)CC1 | -54.9%
13 | Cc1ccc(/C=N/NC(=O)CN2CCN(Cc3ccccc3Cl)CC2)o1 | -23.5%
14 | CNCCCOc1ccc(Cl)cc1C(C)(C)C.O=C(O)C(=O)O | -20.6%
15 | CCCCC1C(=O)N(c2ccccc2)N(c2ccc(O)cc2)C1=O (stereo not shown) | -9%
16 | COc1ccc(CNC(=O)CSc2nc3c(oc4ccccc43)c(=O)n2CC2CCCO2)cc1 (stereo not shown) | -60.6%
17 | COc1ccc(C(=O)C2CCCN(C(=O)CSC)C2)cc1OC (stereo not shown) | 8.85%
18 | COC(=O)c1cc(S(=O)(=O)NC2CCCCC2)cn1C | 10.5%
19 | COc1ccc(C(=O)NNC(=O)c2ccc(C(C)(C)C)cc2)cc1 | 4.1%
20 | Cc1cccc(OCC(=O)Nc2ccccc2N2CCCCC2)c1 | 2.17%
21 | COc1ccccc1N1CCN(C(=O)c2sc3ncnc(N4CCN(c5ccccn5)CC4)c3c2C)CC1 | -18.8%
22 | Cc1nn(C)c(C(=O)N/N=C/c2cc3c(cc2Br)OCO3)c1Br | 11.2%

Row | SMILES | hERG current change (%, negative = inhibition) at 10uM
23 | Cc1noc(C)c1CSc1nc2ccccc2s1 | -10.1%
24 | COc1ccc2c(c1)C=C(C(=O)OCc1cccnc1)CO2 | 3.63%
25 | O=C(COc1ccccc1Cl)N1CCCC1 | 5.64%
26 | CC(C)Cc1nc(SCC(=O)NCC2CCCO2)c2c(=O)n(C)c(=O)n(C)c2n1 (stereo not shown) | -0.141%
27 | CCN(CC(=O)Nc1cccc(F)c1)Cc1nc2ccccc2c(=O)[nH]1 | -31.7%
28 | N#CC1=C(N)NC(SCC(=O)Nc2ccc(Br)cc2)=C(C#N)C12CCCCC2 | 13.4%
29 | Cn1nnnc1SCC(=O)N1CCOCC1 | 16.2%
30 | C=CCOc1ccc(CNc2ccc3[nH]c(=O)[nH]c3c2)cc1 | 1.57%
31 | CC1Oc2ccccc2N(CC(=O)N(Cc2ccccc2)Cc2ccccn2)C1=O (stereo not shown) | 0.288%
32 | CCOC(=O)C1(CCCc2ccccc2)CCN(C(=O)c2cc(C)nn2CC)CC1 | -57.8%
33 | Cc1ccc2c(CC(=O)OC(C)C(=O)Nc3ncc(Cl)cc3Cl)coc2c1 (stereo not shown) | -28.2%
34 | Cc1ccc(OCC(=O)Nc2cc(S(=O)(=O)N3CCCCC3)ccc2N2CCN(C)CC2)c(C)c1 | -57.7%
35 | Cc1ccc2c(c1)C1CN(C)CCC1N2C(=O)COc1ccc(N(C)C(=O)C(C)(C)C)cc1 (stereo not shown) | -9.48%
36 | CCOc1ccc(S(=O)(=O)Nc2cccc(C(=O)NCCCn3ccnc3)c2)cc1 | 10.5%
37 | CCc1ccc(-c2csc3ncn(CC(=O)NCc4ccco4)c(=O)c23)cc1 | -4.39%
38 | CSc1nncc(/C(C)=N\Nc2ccccc2)n1 | 9.18%
39 | Cc1cccc(C)c1NC(=O)C[n+]1cc(-c2ccccc2)n2c1CCC2.[Cl-] | 11.3%
40 | O=c1[nH]cc(S(=O)(=O)N2CCOCC2)c(=O)[nH]1 | -7.17%
41 | CN(C)CCCN(C(=O)COc1ccc(Cl)cc1)c1nc2cc3c(cc2s1)OCCO3.Cl | -55%
42 | CC1CCCCN1CC(=O)NC(=O)NCc1ccccc1 (stereo not shown) | 16.8%
43 | CC(CCc1ccccc1)NCc1ccncc1 (stereo not shown) | -8.72%
44 | COc1c(S(=O)(=O)NCCN2CCOCC2)ccc(Cl)c1Cl | -16.3%

Row | SMILES | hERG current change (%, negative = inhibition) at 10uM
45 | CC(C)N1CCN(Cc2ccc(-c3ccccc3Cl)o2)CC1CCO (stereo not shown) | -54.8%
46 | CCOc1ccc(C(=O)Nc2c(C(N)=O)oc3ccccc23)cc1 | 11.9%
47 | CN(CC(=O)Nc1ccc(S(=O)(=O)N2CCCC2)cc1)Cc1ccc(Cl)c(Cl)c1 | 0.187%
48 | CN(C)c1ccc(CNn2cnnc2SCc2ccc(F)cc2)cc1 | -9.48%
49 | COC(=O)c1ccccc1NS(=O)(=O)c1ccc2[nH]c(=O)[nH]c2c1 | 16.4%
50 | C/C(=N/NC(=O)CNC(=O)C1COc2ccccc2O1)c1ccc([N+](=O)[O-])cc1 (stereo not shown) | -64.7%
51 | COc1ccc(C2c3c(ccc4ccccc34)Oc3ncn4nc(-c5ccco5)nc4c32)cc1 (stereo not shown) | -12.4%
52 | Cc1ccccc1CN1CCC(C(=O)Nc2ccc(Oc3cccnc3)cc2)CC1 | -48.6%
53 | Nc1nonc1C(=O)NCCNC(=O)c1ccccc1F | 4.12%
54 | NC(=O)CC(NC(=O)Cc1ccc(Cl)cc1)c1ccc(NC2CCN(Cc3ccccc3)CC2)c([N+](=O)[O-])c1 (stereo not shown) | -18.5%
55 | O=C(O)CC1(CC(=O)NCc2cc(F)cc3c2OCOC3)CCCCC1 | 6.25%
56 | COc1ccc(/C=C(/NC(=O)c2ccccc2)C(=O)NCc2ccncc2)cc1 | -44.5%
57 | Cc1c(C(=O)N2CCN(C(=O)c3ccco3)CC2)oc2c(Cl)cccc12 | -34.3%
58 | Cc1ccnn1-c1ccc(C(=O)N2CCCN(S(=O)(=O)c3ccc(F)cc3)CC2)cc1 | -69.7%
59 | OC(COc1ccc2cc(Br)ccc2c1)CN1CCCC1 (stereo not shown) | -70.2%
60 | O=C(Nc1ccccc1N1CCCC1)c1ccc2ccccc2c1 | 8.73%
61 | Cc1c(C(=O)OCC(C)(C)CN(C)C)oc2ccccc12.Cl | -52%
62 | CCC(C)NC(=O)CCc1c(C)nc2c(c(C)nn2-c2ccccc2)c1C (stereo not shown) | -1.82%
63 | CC(C)C(=O)Nc1ccc(Cc2ccc(NC(=O)C(C)C)c(O)c2)cc1O | -23%
64 | COc1ccc(-c2cc(C)no2)cc1S(=O)(=O)N(C)c1ccc(C)cc1 | -29.6%
65 | CC(C)C1N=C2c3ccccc3N=C(SCC(=O)c3ccc(O)c(O)c3)N2C1=O (stereo not shown) | -23.1%
66 | Cc1ccc(NC(=O)N2CCC(NC(=O)c3ccco3)CC2)cc1 | 4.55%

Row | SMILES | hERG current change (%, negative = inhibition) at 10uM
67 | Cc1ccc(NC(=O)c2ccc(-n3cncn3)c([N+](=O)[O-])c2)cc1F | -18.1%
68 | CCCCn1c(O)c(C(C)=NCCc2c[nH]c3ccccc23)c(=O)[nH]c1=O | -16%
69 | COc1ccc(C(=O)C2CN(c3ccccc3)CC2c2ccc(Cl)cc2)cc1 (stereo not shown) | -4.84%
70 | CCOC(=O)Cn1c(=O)c2c(nc3n2CCCCN3c2ccc(C)cc2)n(C)c1=O | -19.5%
71 | CSc1nc2nc3c(c(=O)n2[nH]1)CN(Cc1ccccc1)CC3 | -20.5%
72 | CCCNC(=O)c1cc(Cl)c(NC(=O)C2=C(C)OCCS2)cc1OC | -14.5%
73 | Cc1cccc(OCCCCCNCCO)c1 | 3.93%
74 | COc1cc(O)c(C(CCN2CCCC2)c2ccc3c(c2)OCO3)c(OC)c1 (stereo not shown) | -72.5%
75 | Cc1cc(Cc2ccc([N+](=O)[O-])cc2)c(C)cn1 | -57.8%
76 | CCCCCN(C(=O)COC(=O)COc1c(C)cc(C)cc1C)c1c(N)n(CCCC)c(=O)[nH]c1=O | -14.4%
77 | Cc1cc(/C=C2/C(=O)N(C)C(=S)N2C)c(C)n1C1CC1 | 4.03%
78 | O=[N+]([O-])c1ccc(C2=Nn3cnnc3SC2)cc1 | -62.2%
79 | CCOC(=O)c1sc2nc(N3CCCC3)c3c(c2c1N)CC(C)(C)OC3 | 10.4%
80 | COCC(=O)N1CCC(Oc2ccc(C(=O)NCc3cc(C(C)C)no3)cc2)CC1 | -2.22%
81 | COc1cc(CNCC2CCCO2)ccc1OCC(N)=O.Cl (stereo not shown) | 16.3%
82 | CCC1Sc2ccc(S(=O)(=O)CCC(=O)Nc3ccc(NC(C)=O)cc3)cc2NC1=O (stereo not shown) | 19%
83 | O=C(COc1ncnc2ccccc12)NCCc1ccc(F)cc1 | -6.11%
84 | CCSc1nnc(NC(=O)[C@@H](NC(=O)c2ccccc2F)C(C)C)s1 | -8.27%
85 | CCOC(=O)CSc1nc2ccccc2c(=O)n1CC1CCCC1 | -67.3%
86 | O=C(NCCCN1CCc2ccccc2C1)Nc1ccc(Cl)cc1 | -65.5%
87 | Cc1ccc(OCC(=O)NCC(=O)Nc2ccc(F)c(F)c2F)c([N+](=O)[O-])n1 | -34.4%
88 | O=C(CCN1C(=O)C2C3C=CC(C3)C2C1=O)N1CCN(c2ccccc2Cl)CC1 (stereo not shown) | -57.2%
